According to PubChem BioAssay (NCATS):
Inconclusive results are not listed. Activity calls are given as the source filed them. Unless noted, calls come from the whole dose curve.

Assays:
[1] = target: Cytochrome P450 2D6 (Homo sapiens) (UniProt P10635); test: qHTS for inhibitors of CYP2D6 against the NCATS DSHEA and TCM libraries (AID 1919972; active = well fitted curve in the direction sought with a large enough effect; an effect the other way counts as inactive or inconclusive; note: % is set by controls: 0 for no effect and ±100 for the full control effect)
Sequence of Cytochrome P450 2D6 (Homo sapiens) (P10635 whole entry, looked up): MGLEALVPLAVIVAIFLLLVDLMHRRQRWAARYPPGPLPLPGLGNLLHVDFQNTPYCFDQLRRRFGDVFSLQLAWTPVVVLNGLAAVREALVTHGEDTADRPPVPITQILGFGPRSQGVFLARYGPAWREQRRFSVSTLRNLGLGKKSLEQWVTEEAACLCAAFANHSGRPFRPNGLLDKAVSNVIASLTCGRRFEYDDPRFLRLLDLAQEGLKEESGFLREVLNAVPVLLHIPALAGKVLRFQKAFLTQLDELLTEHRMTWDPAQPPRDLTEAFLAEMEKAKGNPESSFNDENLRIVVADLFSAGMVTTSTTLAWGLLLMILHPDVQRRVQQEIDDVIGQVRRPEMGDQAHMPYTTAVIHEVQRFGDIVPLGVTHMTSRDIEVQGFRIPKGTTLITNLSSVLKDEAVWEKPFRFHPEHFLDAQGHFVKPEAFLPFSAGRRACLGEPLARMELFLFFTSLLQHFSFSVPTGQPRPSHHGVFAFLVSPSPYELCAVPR
Procedure, shortened: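 qHTS, concentration–response format with most substances from 19.5 nM. CYP2D6 + pro-luciferin substrate, 15 min with compound, then 1x NADPH regen, 30–45 min RT dark. Glo detection 30 min, luminescence. Quinidine control.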

[2] = target: Cytochrome P450 2C9 (Homo sapiens) (UniProt P11712); test: qHTS for inhibitors of CYP2C9 against the NCATS DSHEA and TCM libraries (AID 1919973; active = well fitted curve in the direction sought with a large enough effect; an effect the other way counts as inactive or inconclusive;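 note: luminogenic pro-luciferin CYP2C9 substrate turned into luciferin with NADPH regeneration; % is set by controls: 0 for no effect and ±100 for the full control effect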)
Sequence of Cytochrome P450 2C9 (Homo sapiens) (P11712 whole entry, looked up): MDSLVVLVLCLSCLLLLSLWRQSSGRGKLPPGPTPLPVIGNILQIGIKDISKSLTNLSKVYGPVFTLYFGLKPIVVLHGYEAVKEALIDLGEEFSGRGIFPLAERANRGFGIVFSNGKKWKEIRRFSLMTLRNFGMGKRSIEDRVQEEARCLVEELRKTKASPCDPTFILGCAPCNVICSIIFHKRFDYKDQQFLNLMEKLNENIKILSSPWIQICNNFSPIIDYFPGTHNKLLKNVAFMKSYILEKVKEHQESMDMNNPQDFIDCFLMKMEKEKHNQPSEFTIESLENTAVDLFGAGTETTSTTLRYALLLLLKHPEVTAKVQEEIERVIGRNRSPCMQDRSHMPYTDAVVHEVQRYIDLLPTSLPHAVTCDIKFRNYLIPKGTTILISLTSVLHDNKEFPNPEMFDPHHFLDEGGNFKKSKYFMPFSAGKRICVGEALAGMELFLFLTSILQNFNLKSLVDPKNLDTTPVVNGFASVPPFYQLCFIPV
Procedure, shortened: (§1)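 Substances were tested against enzyme with a pro-luciferin substrate; minus-enzyme wells served as background. After NADPH-initiated oxidation (30-45 min, RT), light was generated with P450-Glo reagent.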

[3] = target: Cytochrome P450 2C19 (Homo sapiens) (UniProt P33261); test: qHTS for inhibitors of CYP2C19 against the NCATS DSHEA and TCM libraries (AID 1919974; active = well fitted curve in the direction sought with a large enough effect; an effect the other way counts as inactive or inconclusive;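 note: luminescence from luciferin released by CYP2C19 oxidation of a pro-luciferin substrate; % is set by controls: 0 for no effect and ±100 for the full control effect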)
Sequence of Cytochrome P450 2C19 (Homo sapiens) (P33261 whole entry, looked up): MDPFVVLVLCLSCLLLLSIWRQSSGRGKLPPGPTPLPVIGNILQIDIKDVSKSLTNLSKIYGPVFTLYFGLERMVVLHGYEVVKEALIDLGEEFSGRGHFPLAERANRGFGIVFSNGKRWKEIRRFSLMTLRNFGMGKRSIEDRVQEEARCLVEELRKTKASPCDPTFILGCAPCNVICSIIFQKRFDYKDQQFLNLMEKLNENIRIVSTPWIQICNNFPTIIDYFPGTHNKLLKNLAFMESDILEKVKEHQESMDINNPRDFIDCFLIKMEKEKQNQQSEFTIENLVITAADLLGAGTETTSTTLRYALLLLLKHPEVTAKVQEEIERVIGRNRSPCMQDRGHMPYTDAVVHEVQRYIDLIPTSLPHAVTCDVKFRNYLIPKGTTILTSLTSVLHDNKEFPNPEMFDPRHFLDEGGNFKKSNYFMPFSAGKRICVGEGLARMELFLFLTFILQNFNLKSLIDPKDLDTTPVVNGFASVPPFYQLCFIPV
Procedure, shortened: as §1

[4] = KB-3-1 P-gp reporter qHTS against the NCATS DSHEA and TCM libraries (AID 1919975; active = well fitted curve in the direction sought with a large enough effect; an effect the other way counts as inactive or inconclusive; note: 0% is about no effect)
Procedure, shortened: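 72 h exposure of KB-3-1 cells (DMEM, 10% FBS) to DSHEA/TCM samples, concentration-response; cell viability measured as CellTiter-Glo luminescence after 30 min at room temperature.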

[5] = target: Cytochrome P450 1A2 (Homo sapiens) (UniProt P05177); test: qHTS for inhibitors of CYPIA2 against the NCATS DSHEA and TCM libraries (AID 1919976; active = well fitted curve in the direction sought with a large enough effect; an effect the other way counts as inactive or inconclusive; note: % is set by controls: 0 for no effect and ±100 for the full control effect)
Sequence of Cytochrome P450 1A2 (Homo sapiens) (P05177 whole entry, looked up): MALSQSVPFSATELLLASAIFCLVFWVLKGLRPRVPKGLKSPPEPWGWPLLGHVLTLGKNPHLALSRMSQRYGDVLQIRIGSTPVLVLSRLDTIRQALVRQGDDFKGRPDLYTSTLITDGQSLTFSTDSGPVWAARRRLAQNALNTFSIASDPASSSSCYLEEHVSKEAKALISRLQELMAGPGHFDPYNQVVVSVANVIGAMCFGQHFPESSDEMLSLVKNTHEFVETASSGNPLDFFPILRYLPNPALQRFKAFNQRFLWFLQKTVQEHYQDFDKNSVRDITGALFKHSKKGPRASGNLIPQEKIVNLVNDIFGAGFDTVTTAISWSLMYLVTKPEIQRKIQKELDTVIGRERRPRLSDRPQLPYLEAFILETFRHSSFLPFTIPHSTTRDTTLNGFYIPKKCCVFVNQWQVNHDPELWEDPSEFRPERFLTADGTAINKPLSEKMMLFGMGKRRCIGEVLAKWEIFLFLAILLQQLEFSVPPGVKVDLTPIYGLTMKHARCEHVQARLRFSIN
Procedure, shortened: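 Luminescence read-out: pro-luciferin converted to D-luciferin by CYP1A2, detected with P450-Glo reagent after 30 min RT. Enzyme plus substrate got compounds for 15 min RT; NADPH regeneration solution (final 1x) started a 30-45 min reaction, light-protected.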

[6] = qHTS Counterscreen for compound interference against the NCATS DSHEA and TCM libraries (AID 1919978; active = well fitted curve in the direction sought with a large enough effect; an effect the other way counts as inactive or inconclusive; note: % of control where 0% means no effect); conditions: firefly luciferase detection reagent interference, luminescence
Procedure, shortened: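 Read-out is luminescence after 30 min at RT with luciferin detection reagent. Before that, compounds (19.5 nM to 39.8 uM final) sat 15 min at RT with 1 uM D-luciferin or 100 mM potassium phosphate buffer. PTC124 served as intraplate control.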

[7] = Dual reporter qHTS for agonist of Pregnane X Receptor (hPXR) against the NCATS DSHEA and TCM libraries: Fluorescence readout (AID 1920058; active = well fitted curve in the direction sought with a large enough effect; an effect the other way counts as inactive or inconclusive; note: 0% is about no effect)
Procedure, shortened: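 Fluorescence read-out for cell viability: CellTiter-Fluor, 1 h at 37 °C, Ex/Em 405/540 nm. This followed ~24 h treatment of hPXR-Luc HepG2 cells with substances in agonist mode.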

[8] = target: Nuclear receptor subfamily 1 group I member 2 (Homo sapiens) (UniProt O75469); test: Dual reporter qHTS for agonist of Pregnane X Receptor (hPXR) against the NCATS DSHEA and TCM libraries: Luminescence readout (AID 1920059; active = well fitted curve in the direction sought with a large enough effect; an effect the other way counts as inactive or inconclusive; note: 0% is about no effect)
Sequence of Nuclear receptor subfamily 1 group I member 2 (Homo sapiens) (O75469 whole entry, looked up): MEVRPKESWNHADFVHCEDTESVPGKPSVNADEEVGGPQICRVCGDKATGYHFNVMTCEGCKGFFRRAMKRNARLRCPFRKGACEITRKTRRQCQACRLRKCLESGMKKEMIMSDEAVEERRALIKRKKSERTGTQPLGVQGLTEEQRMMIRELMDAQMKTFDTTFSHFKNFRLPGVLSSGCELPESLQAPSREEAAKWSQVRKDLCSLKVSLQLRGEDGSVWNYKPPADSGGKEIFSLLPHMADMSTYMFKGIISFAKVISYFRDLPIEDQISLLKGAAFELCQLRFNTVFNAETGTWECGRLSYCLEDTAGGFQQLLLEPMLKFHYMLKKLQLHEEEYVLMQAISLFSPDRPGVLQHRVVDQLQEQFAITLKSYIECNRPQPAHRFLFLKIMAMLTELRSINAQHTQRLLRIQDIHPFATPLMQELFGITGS
Procedure, shortened: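 hPXR-LucHepG2 cells in phenol red-free DMEM with 5% charcoal-stripped FBS, 2000 cells/well, attached 5 h, then exposed 24 h at 37C to compounds; rifampicin as positive agonist control (2.8 nM–92 uM). Luciferase luminescence read.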

[9] = target: Nuclear receptor subfamily 1 group I member 2 (Homo sapiens) (UniProt O75469); test: Dual reporter qHTS for antagonist of Pregnane X Receptor (hPXR) against the NCATS DSHEA and TCM libraries: Luminescence Readout (AID 1920060; active = well fitted curve in the direction sought with a large enough effect; an effect the other way counts as inactive or inconclusive; note: 0% is about no effect)
Procedure, shortened: (§2)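 Rifampicin-stimulated (2 uM final) hPXR-luciferase HepG2 cells were treated for 24 h with DSNP/TCM substances. Viability came from CellTiter-Fluor fluorescence, reporter activity from ONE-Glo luminescence.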

[10] = Dual reporter qHTS for antagonist of Pregnane X Receptor (hPXR) against the NCATS DSHEA and TCM libraries: Fluorescence Readout (AID 1920061; active = well fitted curve in the direction sought with a large enough effect; an effect the other way counts as inactive or inconclusive; note: 0% is about no effect)
Procedure, shortened: as §2

[11] = qHTS drug screen for cell cycle checkpoint inhibitors in PARPi-resistant BRCA-mutant ovarian cancer cell lines. (AID 1963452); conditions: PEO1/OlaR viability, CellTiter-Glo luminescence, 96 h; for Z-AUC: stronger effect = lower value; note: potency is the fitted concentration of half-maximal effect
Procedure, shortened: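 PEO1, PEO4 and PEO1/OlaR ovarian cancer cells, 600 per well, exposed 96 h at 37C to a dilution series. Viability read by CellTiter-Glo luminescence, normalized to DMSO and empty wells; activity summarized as Z-AUC.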

[12] = qHTS for identification of novel therapeutic agents for treatment of microphthalmiaassociated transcription factor (MiT) renal cell carcinoma (RCC) (AID 1963991); conditions: CellTiter-Glo, 48 h, stronger effect = lower value
Procedure, shortened: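 Viability of three TFE3-fusion renal carcinoma lines measured by CellTiter-Glo after 48 h treatment with each of 1912 compounds at 11 concentrations. Responses scaled between DMSO (100%) and empty wells (0%) before curve fitting.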

[13] = qHTS profiling for inhibitors of Plasmodium falciparum proliferation (AID 504749; active = well fitted curve in the direction sought with a large enough effect; an effect the other way counts as inactive or inconclusive;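 note: 0% = DMSO vehicle and full inhibition = artemisinin control; nearly all actives have a fitted effect of over 60% in size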); conditions: P. falciparum in erythrocytes, SYBR Green DNA, 72 h, at 28.7 µM (top of the series)
Procedure, shortened: (§3)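 Fluorescence of SYBR Green-bound parasite DNA, read at 485/535 nm, served as the growth measure. Infected erythrocytes were cultured with compound 72 h; artemisinin (0.29 uM) and DMSO wells defined the normalization range.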

3D7 = test: as above; conditions: P. falciparum in erythrocytes, SYBR Green DNA, 72 h; series mostly up to 28.7 µM
Procedure, shortened: as §3

7G8 = test: as above; conditions: P. falciparum in erythrocytes, SYBR Green DNA, 72 h; series mostly up to 28.7 µM
Procedure, shortened: as §3

AA1029 = test: as above; conditions: P. falciparum in erythrocytes, SYBR Green DNA, 72 h; series mostly up to 28.7 µM
Procedure, shortened: as §3

AS120 = test: as above; conditions: P. falciparum in erythrocytes, SYBR Green DNA, 72 h; series mostly up to 28.7 µM
Procedure, shortened: as §3

ATS189 = test: as above; conditions: P. falciparum in erythrocytes, SYBR Green DNA, 72 h; series mostly up to 28.7 µM
Procedure, shortened: as §3

ATS95 = test: as above; conditions: P. falciparum in erythrocytes, SYBR Green DNA, 72 h; series mostly up to 28.7 µM
Procedure, shortened: as §3

C2A = test: as above; conditions: P. falciparum in erythrocytes, SYBR Green DNA, 72 h; series mostly up to 28.7 µM
Procedure, shortened: as §3

[14] = measured here: PEO1 parental Z-AUC

NC(=O)c1cnccn1
outcome [1]: inactive | outcome [2]: inactive | outcome [3]: inactive | outcome [4]: inactive | outcome [5]: inactive | max response [6]: 0.688% (inactive) | outcome [7]: inactive | outcome [8]: inactive | outcome [9]: inactive | outcome [10]: inactive | Z-AUC [11]: 0.616 (inactive) | Z-AUC [11, 14]: 0.733 | Z-AUC ([11]; measured here: PEO4 Z-AUC): 0.41 | z-score ([12]; TFE3-RCC UOK109 viability, measured here: UOK109 Z-AUC): 0.906 | z-score ([12]; TFE3-RCC viability, measured here: UOK124 Z-AUC): 0.826 | z-score ([12]; TFE3-RCC viability, measured here: UOK145 Z-AUC): 0.673 | activity, negative = inhibition ([13]; parasite line A): 13.8% (inactive) | activity, negative = inhibition ([13]; parasite line B): 12.8% (inactive) | Potency (3D7): inactive | Potency (7G8): inactive | Potency (AA1029): inactive | Potency (AS120): inactive | Potency (ATS189): inactive | Potency (ATS95): inactive | Potency (C2A): inactive

Cc1csc(NC(=O)c2sc3nc4c(c(C(F)(F)F)c3c2N)CCC4)n1
Z-AUC [11]: 0.359 (inactive) | Z-AUC [11, 14]: 0.125 | Z-AUC ([11]; measured here: PEO4 Z-AUC): 0.375

C/C(=C\C(=O)Nc1ccccc1C(=O)O)c1ccc2ccccc2c1
Z-AUC [11]: 0.258 (inactive) | Z-AUC [11, 14]: 0.668 | Z-AUC ([11]; measured here: PEO4 Z-AUC): 0.827

Fc1ccc(Cl)cc1-c1nc(Nc2ccncc2)c2nccnc2n1
Z-AUC [11]: 0.985 (inactive) | Z-AUC [11, 14]: 1.18 | Z-AUC ([11]; measured here: PEO4 Z-AUC): 1.09

CCCn1c(=O)c2[nH]c(C34CC5CC3C[C@@H](C5)C4)nc2n(CCC)c1=O
Z-AUC [11]: 0.471 (inactive) | Z-AUC [11, 14]: 0.393 | Z-AUC ([11]; measured here: PEO4 Z-AUC): 0.158

COCCNCCCn1c(C(=O)CF)c(-c2ccc(C)cc2)c2c(N)ncnc21
Z-AUC [11]: 0.937 (inactive) | Z-AUC [11, 14]: 1.02 | Z-AUC ([11]; measured here: PEO4 Z-AUC): 1.22

CCc1cncnc1N1CCN(Cc2nc3ccc(C(F)(F)F)cc3[nH]2)CC1
Z-AUC [11]: -0.0922 (inactive) | Z-AUC [11, 14]: -0.164 | Z-AUC ([11]; measured here: PEO4 Z-AUC): 0.451

CS(=O)(=O)c1ccc(C(=O)Nc2ccc(Cl)c(-c3ccccn3)c2)c(Cl)c1
Z-AUC [11]: 0.211 (inactive) | Z-AUC [11, 14]: -0.252 | Z-AUC ([11]; measured here: PEO4 Z-AUC): -0.353

CCCS(=O)(=O)Nc1ccc(F)c(C(=O)c2c[nH]c3ncc(-c4ccc(Cl)cc4)cc23)c1F
Z-AUC [11]: 0.0673 (inactive) | Z-AUC [11, 14]: -0.745 | Z-AUC ([11]; measured here: PEO4 Z-AUC): -0.427

CC[C@H](Nc1ncnc2nc[nH]c12)c1nc2cccc(F)c2c(=O)n1-c1ccccc1
Z-AUC [11]: 0.714 (inactive) | Z-AUC [11, 14]: 0.526 | Z-AUC ([11]; measured here: PEO4 Z-AUC): 0.476

Cc1cc(Nc2nc(N[C@@H](C)c3ncc(F)cn3)ncc2Cl)n[nH]1
Potency [11]: 12.3 µM (active) | Z-AUC [11, 14]: -1.18 | Z-AUC ([11]; measured here: PEO4 Z-AUC): -1.3

CS(=O)(=O)c1cccc(CNc2nc(Nc3ccc4c(c3)CCC(=O)N4)ncc2C(F)(F)F)c1
Z-AUC [11]: -0.784 (inactive) | Z-AUC [11, 14]: -1.23 | Z-AUC ([11]; measured here: PEO4 Z-AUC): -1.25

O=C1[C@H](Cc2ccc(O)cc2)N2C(=O)CCN(C(=O)NCc3ccccc3)[C@H]2CN1Cc1cccc2ccccc12
Z-AUC [11]: 0.428 (inactive) | Z-AUC [11, 14]: 0.318 | Z-AUC ([11]; measured here: PEO4 Z-AUC): 0.0223

N#CC[C@H](C1CCCC1)n1cc(-c2ncnc3[nH]ccc23)cn1
Z-AUC [11]: 0.476 (inactive) | Z-AUC [11, 14]: 0.0833 | Z-AUC ([11]; measured here: PEO4 Z-AUC): 0.752

Cc1c(CCOc2ccc(C(=O)O)cc2)c2cc(Cl)ccc2n1C(c1ccccc1)c1ccccc1
Z-AUC [11]: 0.749 (inactive) | Z-AUC [11, 14]: 1.16 | Z-AUC ([11]; measured here: PEO4 Z-AUC): 0.896

Nc1cccc(S(=O)(=O)N2CCCN(S(=O)(=O)c3ccc4c(c3)OCCO4)CC2)c1
Z-AUC [11]: 1.03 (inactive) | Z-AUC [11, 14]: 0.843 | Z-AUC ([11]; measured here: PEO4 Z-AUC): 0.787

CN([C@@H](Cc1ccc(OS(=O)(=O)c2cccc3cnccc23)cc1)C(=O)N1CCN(c2ccccc2)CC1)S(=O)(=O)c1cccc2cnccc12
Z-AUC [11]: 1.57 (inactive) | Z-AUC [11, 14]: 1.54 | Z-AUC ([11]; measured here: PEO4 Z-AUC): 1.7

C[C@@H]1CN(Cc2ccc(F)cc2)[C@@H](C)CN1C(=O)c1cc2c(C(=O)C(=O)N(C)C)cn(C)c2cc1Cl
Z-AUC [11]: 0.142 (inactive) | Z-AUC [11, 14]: 0.03 | Z-AUC ([11]; measured here: PEO4 Z-AUC): 0.299

COc1cc(Nc2ncc3c(n2)-c2ccc(Cl)cc2C(c2c(F)cccc2OC)=NC3)ccc1C(=O)O
Z-AUC [11]: -0.756 (inactive) | Z-AUC [11, 14]: -0.991 | Z-AUC ([11]; measured here: PEO4 Z-AUC): -1.47

CCn1c(-c2nonc2N)nc2cnc(Oc3cccc(NC(=O)c4ccc(OCCN5CCOCC5)cc4)c3)cc21
Z-AUC [11]: 0.926 (inactive) | Z-AUC [11, 14]: 0.828 | Z-AUC ([11]; measured here: PEO4 Z-AUC): 0.912

COc1ccc(CCN2CCN(CCCc3ccccc3)CC2)cc1OC
Z-AUC [11]: -0.614 (inactive) | Z-AUC [11, 14]: -0.141 | Z-AUC ([11]; measured here: PEO4 Z-AUC): -0.419

CNC(=O)c1ccc(N2C(=S)N(c3ccc(C#N)c(C(F)(F)F)c3)C(=O)C2(C)C)cc1F
Z-AUC [11]: 0.0364 (inactive) | Z-AUC [11, 14]: 0.676 | Z-AUC ([11]; measured here: PEO4 Z-AUC): 0.909

CNCc1ccc(-c2[nH]c3cc(F)cc4c3c2CCNC4=O)cc1
Z-AUC [11]: 0.567 (inactive) | Z-AUC [11, 14]: 0.569 | Z-AUC ([11]; measured here: PEO4 Z-AUC): 0.848

CCn1c(-c2nonc2N)nc2c(C#CC(C)(C)O)ncc(OC[C@H]3CCCNC3)c21
Z-AUC [11]: 1.22 (inactive) | Z-AUC [11, 14]: 0.92 | Z-AUC ([11]; measured here: PEO4 Z-AUC): 1.41

CNC(=O)c1ccccc1Sc1ccc2c(/C=C/c3ccccn3)n[nH]c2c1
Z-AUC [11]: 0.578 (inactive) | Z-AUC [11, 14]: 0.269 | Z-AUC ([11]; measured here: PEO4 Z-AUC): 0.241

Cc1cccc(-c2nn(C(=S)Nc3ccccc3)cc2-c2ccnc3ccccc23)n1
Z-AUC [11]: 0.884 (inactive) | Z-AUC [11, 14]: 0.402 | Z-AUC ([11]; measured here: PEO4 Z-AUC): 0.406
